Compound activity as filed in PubChem BioAssay.
A selection: hits, their analogues and other compounds. The true share with any hit is near 1.5%.
BLM helicase inh – blocks DNA unwinding by human BLM helicase | 0.2% of 350,000 active | P54132 | recombinant BLM DNA unwinding, fluorescence dequenching | Potency, µM (top dose mostly 56.1 µM), without a hit: top-dose activity change, negative = inhibition, actives largely listed as inhibitors;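 note: potency is the fitted concentration of half-maximal effect; plate controls were vehicle for no effect and no enzyme for full effect; nearly all actives have a fitted effect of over 35% in size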
APEX1 inh – inhibitors of human APE1 endonuclease; P27695; recombinant APE1, TAMRA/BHQ-2 abasic DNA cleavage fluorescence; Potency, µM (doses to about 65.8 µM), for inactives: at the top dose activity change, negative = inhibition, hits mostly inhibitors; 0.35% of 350,000 active; AID 2517;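 note: potency is the fitted concentration of half-maximal effect; plate controls were vehicle for no effect and reference inhibitor for full effect; nearly all actives have a fitted effect of over 55% in size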
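APE1 at 0.75 nM preincubated 15 min at room temperature with compound. Reaction then started with 50 nM double-stranded THF-abasic substrate labelled with TAMRA/BHQ-2, and 525/598 nm fluorescence read kinetically. Activity taken as third-minus-first read difference, normalized to DMSO and NSC13755 controls.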
PI5P4K alpha inh – inhibitors of human PI5P4K alpha | P48426 | 1.2% of 330,000 active | max response, % | PI5P4Kalpha enzyme, ADP-Glo luminescence, 60 min; hits give low values; active = max response of -50% or lower; inconclusive = between -30% and -50%; inactive = -30% or higher; note: value at the top dose of about 77 µM; % is set by controls: 0 for no effect and ±100 for the full control effect
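Quantitative HTS of the MLSMR library against PI5P4Kalpha with substrate. ATP added last at 5 microM final; room temperature, 60 minutes. Remaining ATP depleted, ADP converted and read as luminescence.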
GCN5L2 inh-1 – GCN5L2 (KAT2A) acetyltransferase inhibition; Q92830; GCN5L2 HAT assay, ThioGlo1 CoA-SH fluorescence; Potency, µM (doses to about 58.9 µM), for inactives: top-dose activity change, negative = inhibition, most hits filed as inhibitors; 0.21% of 390,000 active; AID 504327; note: potency is the fitted concentration of half-maximal effect; % is set by controls: 0 for no effect and ±100 for the full control effect
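Fluorescence readout, Ex340nm/Em540nm: ThioGlo1 (50uM final) reacts with free CoA thiol released as 20nM GCN5L2 acetylates H3(1-25) peptide (75uM) using acetyl-CoA (70uM). Compound and enzyme sat 15 min beforehand; 20 min room-temperature reaction.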
RECQ1 inh-1 – inhibitors of human RECQ1 DNA helicase | RECQ1 DNA unwinding, red fluorescence kinetic read | Potency, µM (titrated, usually from 57.3 µM), without a hit: at the highest dose activity, negative = inhibition, hits mostly inhibitors | P46063 | 0.54% of 240,000 active;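 note: potency is the fitted concentration of half-maximal effect; plate controls were vehicle for no effect and no enzyme for full effect; nearly all actives have a fitted effect of over 30% in size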
Target sequence (P46063 whole entry, looked up): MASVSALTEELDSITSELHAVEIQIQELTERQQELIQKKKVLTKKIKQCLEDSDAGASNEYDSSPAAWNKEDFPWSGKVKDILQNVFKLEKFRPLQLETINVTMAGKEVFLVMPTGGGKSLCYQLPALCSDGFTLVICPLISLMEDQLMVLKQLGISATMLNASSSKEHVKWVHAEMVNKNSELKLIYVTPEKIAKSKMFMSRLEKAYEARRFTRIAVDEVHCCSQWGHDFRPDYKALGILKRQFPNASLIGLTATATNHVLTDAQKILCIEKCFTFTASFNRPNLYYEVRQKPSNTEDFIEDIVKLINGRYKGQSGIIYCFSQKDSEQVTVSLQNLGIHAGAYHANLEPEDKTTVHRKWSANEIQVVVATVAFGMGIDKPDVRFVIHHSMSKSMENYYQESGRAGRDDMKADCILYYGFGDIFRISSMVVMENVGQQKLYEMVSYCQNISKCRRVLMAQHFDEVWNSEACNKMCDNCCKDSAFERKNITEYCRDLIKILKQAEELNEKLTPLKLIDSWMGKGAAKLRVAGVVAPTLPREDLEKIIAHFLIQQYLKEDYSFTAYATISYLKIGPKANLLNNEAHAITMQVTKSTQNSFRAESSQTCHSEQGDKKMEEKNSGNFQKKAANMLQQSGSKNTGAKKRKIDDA
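RECQ1T1 50 nM; forked duplex (20 bp + 30-nt ss tails) 200 nM, ATP 2 mM final; pH 8.0, 2 mM MgCl2, 2.5 ug/ml poly(dI-dC); 15 min compound preincubation; discontinuous kinetic read over 2 h at RT.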
FEN1 inh-1 – human FEN1 inhibition. P39748. Recombinant FEN1 flap cleavage, fluorescence, 15 min. Potency, µM (highest dose often 114 µM), without a hit: at the top dose activity change, negative = inhibition, usual class: inhibitors. 0.35% of 390,000 active. AID 588795; note: potency is the fitted concentration of half-maximal effect; % is set by controls: 0 for no effect and ±100 for the full control effect; nearly all actives have a fitted effect of over 65% in size
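Enzyme 10 nM, 15 min RT preincubation with compound; start with substrate 50 nM final; reads at 0 and 15 min; qHTS titration, four-parameter Hill fit.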
RECQ1 inh conf – confirmation of human RECQ1 helicase inhibitors; shares compounds with RECQ1 inh-1; RECQ1 helicase DNA unwinding, fluorescence; Potency, µM (doses to about 229 µM), inactives show at the top dose activity change, negative = inhibition, actives largely listed as inhibitors; 28% of 610 active; AID 2708; note: potency is the fitted concentration of half-maximal effect; % is set by controls: 0 for no effect and ±100 for the full control effect; nearly all actives have a fitted effect of over 45% in size
ADP FP counter – ADP displacement flagged in RECQ1 inhibitor counter-screen. shares compounds with RECQ1 inh-1. ADP fluorescence polarization displacement counterscreen. Potency, µM (series often up to 228 µM), without a hit: at the top dose activity change, negative = inhibition, actives largely listed as inhibitors. 27% of 530 active. AID 2711; note: potency is the fitted concentration of half-maximal effect; % is set by controls: 0 for no effect and ±100 for the full control effect; nearly all actives have a fitted effect of over 45% in size
RECQ1 inh-2 – RECQ1 helicase inhibition confirmed, round 2; 15% of 1,100 active; recombinant RECQ1 DNA unwinding, red fluorescence; Potency, µM (top dose mostly 119 µM), without a hit: at the top dose activity, negative = inhibition, actives largely listed as inhibitors; shares compounds with RECQ1 inh-1; note: potency is the fitted concentration of half-maximal effect; % is set by controls: 0 for no effect and ±100 for the full control effect; nearly all actives have a fitted effect of over 50% in size
GCN5L2 inh-2 – human KAT2A HAT inhibition, hit confirmation; shares compounds with GCN5L2 inh-1; GCN5L2 HAT, ThioGlo1 CoA fluorescence, 20 min; Potency, µM, most hits filed as inhibitors; 70% of 140 active; AID 588347
FEN1 inh-2 – confirmation of human FEN1 inhibitors; 79% of 880 active; shares compounds with FEN1 inh-1; AID 720498; FEN1 flap cleavage, TAMRA/BHQ2 fluorogenic DNA substrate; Potency, µM, usual class: inhibitors; note: potency is the fitted concentration of half-maximal effect; nearly all actives have a fitted effect of over 60% in size
Starred values were filed as active, the others as inactive; ? = inconclusive; / = not tested or not shown; [ ] = remark or other dose. Unless noted, calls come from the whole dose curve; as a rule, active = well fitted curve in the direction sought with a large enough effect; inconclusive = small, poorly fitted or top-dose-only effect, or another doubt; inactive = no such curve, though single readings can be large; an effect the other way counts as inactive or inconclusive.

SMILES	BLM helicase inh	APEX1 inh	PI5P4K alpha inh	GCN5L2 inh-1	RECQ1 inh-1	FEN1 inh-1	RECQ1 inh conf	RECQ1 inh-2	FEN1 inh-2	others
CS(=O)(=O)c1ccc2c(c1)sc1nc(=O)c(/C=C3/C=CC(=O)C(O)=C3)c(N)n12	25µM*	25µM*	-80*	?	16µM*	13µM*	/	7.9µM*	38*
Cc1ccc2cc(/C=N/NC(=O)c3ccc(F)cc3)c(Cl)nc2c1	-4%	10%	1	-5%	-16%	-2%	/	/	/
COc1cccc(N2CCN(C(=O)c3ccc(CS(=O)c4ccccc4Cl)o3)CC2)c1 (stereo not drawn)	-1%	55%	5	-20%	/	16%	/	/	/
CC1=Nc2ccccc2/C1=C\c1nc(-c2ccc(F)cc2)oc1O	-19%	9%	/	-6%[0.501 µM]	?	71µM*	/	?	24*
COc1ccc(/C=C(\C#N)c2nc3ccccc3[nH]2)cc1O	-16%	-29%	-8	-9%	/	-2%	/	/	/
O=C(CSc1nnc(NC2CCCCC2)s1)Nc1ccc2c(c1)C(=O)c1ccccc1C2=O	-5%	?	?	-7%	-14%	0%	/	/	/
C=CC(C)=C[C@@]1(C)SC(=O)C(C)=C1O	/	/	/	4%	/	/	/	/	/
O=C(Cc1cnn(-c2ccccc2)c1)c1ccc(O)c(O)c1O	-10%	?	-24	-7%	3.2µM*	25µM*	-2%[114 µM]	/	34*	ADP FP counter=30%[91.9 µM]
CCN(CC)N=Nc1ccc(C(=O)O)cc1	5%	4%	4	-2%	-8%	-3%	/	/	/
c1csc(CNc2ncnc3ccc(-c4ccc5c(c4)OCCO5)cc23)c1	/	15%	/	-14%	/	-21%	/	/	/
COc1ccc(-c2nn(-c3ccccc3)cc2/C=N/NC(=O)c2ccc(Br)o2)cc1	-6%	-1%	5	25µM*	?	0%	/	/	/	GCN5L2 inh-2=9.1*
Nn1cnnc1N/N=C\c1ccc(-c2ccccc2[N+](=O)[O-])o1	0%	7%	-3	-9%	4.5µM*	-10%	6%[114 µM]	/	?
COc1ccc(C(=O)N2CCCc3ccccc32)cc1Br	-6%	10%	5	1%	/	-18%	/	/	/
Cc1oc(C)c2c(=O)ccc3c(c12)OC(N)=C(C#N)C3c1ccccc1 (stereo not drawn)	-2%	11%	?	2%	?	-5%	/	-12%	/
COc1cc(/C=C2\CC/C(=C\c3cc(OC)c(O)c(OC)c3)C2=O)cc(OC)c1O	?	?	?	-11%	14µM*	6.3µM*	/	2.8µM*	8.5*
CC1=Nc2ccccc2/C1=C(/C)c1c(C)[nH]c2ccccc12	/	/	/	/	/	-14%	/	/	/
O=C(N/N=C/c1ccc(-c2ccc(S(=O)(=O)Nc3ncccn3)cc2)o1)c1cc2ccccc2cc1O	?	?	-84*	?	3.5µM*	16µM*	45µM*	/	/	ADP FP counter=-12%[91.9 µM];GCN5L2 inh-2=?
